# Data reported in publication PMC12350791.
# Legend:
# Experiment in all cases: cross-linking mass spectrometry
# Details in all cases: DSBSO, in cells or nuclear extract, not told apart
# USP39 = USP39 (UniProt Q53GS9)
# UQCRC2 = UQCRC2 (UniProt P22695)
# ZC3H4 = ZC3H4 (UniProt Q9UPT8)
# SF3B2 = SF3B2 (UniProt Q13435)
# UBE2I = UBE2I (UniProt P63279)
# TSNAX = TSNAX (UniProt Q99598)
# TMED4 = TMED4 (UniProt Q7Z7H5)
# TMED9 = TMED9 (UniProt Q9BVK6)
# THRAP3 = THRAP3 (UniProt Q9Y2W1)
# SF3A1 = SF3A1 (UniProt Q15459)
# Sequence of SF3A1 (Q15459 whole entry): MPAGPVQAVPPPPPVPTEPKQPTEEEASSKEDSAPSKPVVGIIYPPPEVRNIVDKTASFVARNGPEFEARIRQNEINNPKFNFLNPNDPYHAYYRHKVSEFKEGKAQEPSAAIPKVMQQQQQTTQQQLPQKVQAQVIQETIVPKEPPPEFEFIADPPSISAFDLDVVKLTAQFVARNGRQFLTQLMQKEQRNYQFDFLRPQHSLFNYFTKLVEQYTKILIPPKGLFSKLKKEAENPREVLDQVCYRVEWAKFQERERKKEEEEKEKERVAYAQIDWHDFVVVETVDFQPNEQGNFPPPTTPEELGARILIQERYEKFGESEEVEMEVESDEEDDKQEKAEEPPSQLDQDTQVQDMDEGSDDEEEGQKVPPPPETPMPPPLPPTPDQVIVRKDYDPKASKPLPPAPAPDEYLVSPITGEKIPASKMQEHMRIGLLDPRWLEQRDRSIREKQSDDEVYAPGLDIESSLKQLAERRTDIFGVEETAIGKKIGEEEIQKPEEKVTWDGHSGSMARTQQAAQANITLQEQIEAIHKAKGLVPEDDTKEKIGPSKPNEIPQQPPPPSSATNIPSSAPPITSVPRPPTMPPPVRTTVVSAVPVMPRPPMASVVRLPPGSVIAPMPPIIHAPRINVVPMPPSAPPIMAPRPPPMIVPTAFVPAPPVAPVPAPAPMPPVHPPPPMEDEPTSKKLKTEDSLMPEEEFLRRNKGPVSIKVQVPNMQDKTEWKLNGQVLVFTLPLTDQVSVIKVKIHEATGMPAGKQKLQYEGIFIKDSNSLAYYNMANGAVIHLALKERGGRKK
# SF3B3 = SF3B3 (UniProt Q15393)
# Sequence of SF3B3 (Q15393 whole entry): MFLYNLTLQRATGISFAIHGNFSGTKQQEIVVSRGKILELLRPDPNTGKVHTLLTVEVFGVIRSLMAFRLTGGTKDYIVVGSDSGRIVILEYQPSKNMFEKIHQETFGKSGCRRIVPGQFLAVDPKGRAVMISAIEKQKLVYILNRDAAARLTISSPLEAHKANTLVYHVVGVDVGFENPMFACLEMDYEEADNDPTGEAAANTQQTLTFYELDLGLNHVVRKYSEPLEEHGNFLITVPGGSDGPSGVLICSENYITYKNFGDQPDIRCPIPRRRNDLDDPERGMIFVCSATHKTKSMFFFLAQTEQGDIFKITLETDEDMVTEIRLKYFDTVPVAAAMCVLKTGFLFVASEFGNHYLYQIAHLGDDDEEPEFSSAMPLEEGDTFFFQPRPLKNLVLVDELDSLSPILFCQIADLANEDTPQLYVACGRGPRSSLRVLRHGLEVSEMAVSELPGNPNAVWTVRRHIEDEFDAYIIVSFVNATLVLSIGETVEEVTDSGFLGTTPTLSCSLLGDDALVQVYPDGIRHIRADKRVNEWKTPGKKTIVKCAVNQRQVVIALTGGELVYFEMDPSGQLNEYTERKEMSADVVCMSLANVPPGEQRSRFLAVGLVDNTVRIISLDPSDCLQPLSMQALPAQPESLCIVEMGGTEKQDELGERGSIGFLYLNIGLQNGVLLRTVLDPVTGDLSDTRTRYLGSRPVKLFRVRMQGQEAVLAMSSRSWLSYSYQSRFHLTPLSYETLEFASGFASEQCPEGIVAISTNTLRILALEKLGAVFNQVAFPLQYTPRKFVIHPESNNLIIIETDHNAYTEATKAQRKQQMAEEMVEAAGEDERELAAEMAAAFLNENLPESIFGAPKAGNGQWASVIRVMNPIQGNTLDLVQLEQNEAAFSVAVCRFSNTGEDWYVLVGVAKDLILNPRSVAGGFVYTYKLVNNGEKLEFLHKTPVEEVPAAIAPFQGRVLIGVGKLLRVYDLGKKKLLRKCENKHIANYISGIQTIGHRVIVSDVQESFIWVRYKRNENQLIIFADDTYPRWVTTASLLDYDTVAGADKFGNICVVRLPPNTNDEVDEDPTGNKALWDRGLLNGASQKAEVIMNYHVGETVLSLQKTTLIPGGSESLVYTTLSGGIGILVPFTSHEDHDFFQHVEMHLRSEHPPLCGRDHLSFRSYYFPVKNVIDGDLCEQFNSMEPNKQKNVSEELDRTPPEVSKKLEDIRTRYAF
# STAT5B = STAT5B (UniProt P51692)
# STK24 = STK24 (UniProt Q9Y6E0)
# YWHAG = YWHAG (UniProt P61981)
# YWHAH = YWHAH (UniProt Q04917)
# SMC4 = SMC4 (UniProt Q9NTJ3)
# UXT = UXT (UniProt Q9UBK9)
# VIRMA = VIRMA (UniProt Q69YN4)
# SYMPK = SYMPK (UniProt Q92797)
# YWHAB = YWHAB (UniProt P31946)
# YWHAZ = YWHAZ (UniProt P63104)
# Sequence of YWHAZ (P63104 whole entry): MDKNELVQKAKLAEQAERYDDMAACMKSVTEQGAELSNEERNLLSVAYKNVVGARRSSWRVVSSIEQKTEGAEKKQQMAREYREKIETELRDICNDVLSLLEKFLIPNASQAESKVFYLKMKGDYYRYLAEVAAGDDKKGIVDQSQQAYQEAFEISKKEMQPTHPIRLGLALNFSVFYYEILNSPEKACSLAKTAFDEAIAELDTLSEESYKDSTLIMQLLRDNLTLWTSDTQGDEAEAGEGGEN
# THOC3 = THOC3 (UniProt Q96J01)
# THOC7 = THOC7 (UniProt Q6I9Y2)
# VPS35 = VPS35 (UniProt Q96QK1)
# TXLNG = TXLNG (UniProt Q9NUQ3)
# SPC25 = SPC25 (UniProt Q9HBM1)
# TMED2 = TMED2 (UniProt Q15363)
# TMED7 = TMED7 (UniProt Q9Y3B3)
# SNRPD3 = SNRPD3 (UniProt P62318)
# SPG11 = SPG11 (UniProt Q96JI7)
# SNRPD1 = SNRPD1 (UniProt P62314)
# SNU13 = SNU13 (UniProt P55769)
# THOC1 = THOC1 (UniProt Q96FV9)
# SF1 = SF1 (UniProt Q15637)
# Sequence of TMED10, P49755 (P49755 whole entry): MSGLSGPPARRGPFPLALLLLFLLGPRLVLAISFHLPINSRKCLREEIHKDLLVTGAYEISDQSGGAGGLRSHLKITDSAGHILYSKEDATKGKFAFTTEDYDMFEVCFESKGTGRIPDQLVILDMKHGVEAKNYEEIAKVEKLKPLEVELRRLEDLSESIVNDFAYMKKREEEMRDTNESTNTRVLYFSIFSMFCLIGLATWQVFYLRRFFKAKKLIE
# Sequence of TMED2, Q15363 (Q15363 whole entry): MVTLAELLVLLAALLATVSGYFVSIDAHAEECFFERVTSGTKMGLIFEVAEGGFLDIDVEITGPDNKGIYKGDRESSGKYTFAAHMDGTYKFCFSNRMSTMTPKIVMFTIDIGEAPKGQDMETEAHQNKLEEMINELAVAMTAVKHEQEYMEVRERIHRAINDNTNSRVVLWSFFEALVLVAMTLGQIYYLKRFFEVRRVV
# Sequence of SF3A3, Q12874 (Q12874 whole entry): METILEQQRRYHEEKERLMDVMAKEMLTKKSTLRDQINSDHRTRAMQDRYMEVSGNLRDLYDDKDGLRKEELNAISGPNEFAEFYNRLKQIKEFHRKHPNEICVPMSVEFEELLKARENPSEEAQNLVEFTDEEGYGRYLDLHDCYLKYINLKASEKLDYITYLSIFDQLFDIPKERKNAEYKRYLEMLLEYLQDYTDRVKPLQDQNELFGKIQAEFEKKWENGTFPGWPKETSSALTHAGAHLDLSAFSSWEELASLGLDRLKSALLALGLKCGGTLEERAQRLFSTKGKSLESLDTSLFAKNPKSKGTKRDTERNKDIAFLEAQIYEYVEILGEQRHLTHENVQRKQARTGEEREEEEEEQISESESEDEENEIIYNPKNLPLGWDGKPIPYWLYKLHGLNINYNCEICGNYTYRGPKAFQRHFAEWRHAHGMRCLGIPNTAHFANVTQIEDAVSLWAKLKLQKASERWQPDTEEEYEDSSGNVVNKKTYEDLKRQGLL
# Sequence of TMED4 (Q7Z7H5 whole entry): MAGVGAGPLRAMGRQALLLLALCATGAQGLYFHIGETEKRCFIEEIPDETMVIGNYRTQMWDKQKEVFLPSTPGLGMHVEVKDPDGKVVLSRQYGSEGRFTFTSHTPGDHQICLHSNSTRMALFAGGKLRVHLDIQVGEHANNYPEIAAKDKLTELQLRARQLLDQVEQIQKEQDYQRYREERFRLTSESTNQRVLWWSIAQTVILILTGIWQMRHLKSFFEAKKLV
# Sequence of THOC5, Q13769 (Q13769 whole entry): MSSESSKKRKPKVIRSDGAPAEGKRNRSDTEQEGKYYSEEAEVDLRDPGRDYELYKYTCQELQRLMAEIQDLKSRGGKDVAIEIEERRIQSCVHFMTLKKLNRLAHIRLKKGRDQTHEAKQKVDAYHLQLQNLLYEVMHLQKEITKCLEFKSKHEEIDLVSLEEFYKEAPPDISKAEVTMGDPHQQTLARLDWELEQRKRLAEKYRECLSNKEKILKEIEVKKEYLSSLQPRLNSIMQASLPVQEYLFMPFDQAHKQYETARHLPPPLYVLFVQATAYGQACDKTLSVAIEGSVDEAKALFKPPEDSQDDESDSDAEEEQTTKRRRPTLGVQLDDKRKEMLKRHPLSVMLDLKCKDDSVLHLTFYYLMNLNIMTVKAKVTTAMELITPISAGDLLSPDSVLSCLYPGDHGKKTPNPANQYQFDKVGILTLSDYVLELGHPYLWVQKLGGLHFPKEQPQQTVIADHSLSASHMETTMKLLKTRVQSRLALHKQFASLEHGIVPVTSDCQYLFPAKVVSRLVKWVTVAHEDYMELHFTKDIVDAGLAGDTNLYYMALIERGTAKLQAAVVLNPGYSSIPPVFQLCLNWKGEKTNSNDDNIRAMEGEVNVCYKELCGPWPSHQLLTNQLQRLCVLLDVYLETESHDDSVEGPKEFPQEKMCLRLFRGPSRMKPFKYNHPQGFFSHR
# Sequence of SF3B2 (Q13435 whole entry): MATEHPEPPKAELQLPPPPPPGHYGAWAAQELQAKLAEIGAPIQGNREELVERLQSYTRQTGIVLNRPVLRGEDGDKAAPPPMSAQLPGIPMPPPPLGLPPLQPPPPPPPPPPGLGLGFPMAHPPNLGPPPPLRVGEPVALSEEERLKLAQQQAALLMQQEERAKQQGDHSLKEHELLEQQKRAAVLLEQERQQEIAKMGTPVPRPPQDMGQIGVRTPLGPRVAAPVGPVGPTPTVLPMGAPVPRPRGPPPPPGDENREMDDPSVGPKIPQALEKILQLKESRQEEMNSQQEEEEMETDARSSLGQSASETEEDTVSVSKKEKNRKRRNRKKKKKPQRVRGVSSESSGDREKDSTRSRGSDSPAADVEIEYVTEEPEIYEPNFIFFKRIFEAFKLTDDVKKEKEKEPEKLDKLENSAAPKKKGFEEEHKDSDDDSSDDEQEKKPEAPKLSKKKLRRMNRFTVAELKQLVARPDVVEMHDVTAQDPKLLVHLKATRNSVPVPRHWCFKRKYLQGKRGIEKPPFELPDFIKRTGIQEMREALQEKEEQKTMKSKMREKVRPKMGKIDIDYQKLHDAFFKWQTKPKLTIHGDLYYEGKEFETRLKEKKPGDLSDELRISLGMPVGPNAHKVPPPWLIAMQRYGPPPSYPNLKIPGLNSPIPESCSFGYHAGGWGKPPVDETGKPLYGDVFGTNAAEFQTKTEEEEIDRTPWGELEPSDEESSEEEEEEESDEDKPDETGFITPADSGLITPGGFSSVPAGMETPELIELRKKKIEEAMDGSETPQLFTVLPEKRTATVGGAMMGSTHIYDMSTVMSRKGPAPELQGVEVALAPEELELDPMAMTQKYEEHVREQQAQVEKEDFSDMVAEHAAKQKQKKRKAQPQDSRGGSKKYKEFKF
substance,measurement,setting,value
"EFTUD2, Q15029",cross-linked residues,USP39,K646 - K308
"COX5B, P10606",cross-linked residues,UQCRC2,K57 - K23
"WDR82, Q6UXN9",cross-linked residues,ZC3H4,K181 - K935
"SF3B1, O75533",cross-linked residues,SF3B2,K1292 - K486
"RANBP2, P49792",cross-linked residues,UBE2I,K2687 - K49
"TSN, Q15631",cross-linked residues,TSNAX,K219 - K269
"TMED2, Q15363",cross-linked residues,TMED4,K129 - K152
same,cross-linked residues,TMED9,K129 - K160
"NDUFAF2, Q8N183",cross-linked residues,THRAP3,K57 - K668
"SF3A2, Q15428",cross-linked residues,SF3A1,K190 - K264
"SF3B2, Q13435",cross-linked residues,SF3A1,K275 - K55
same,cross-linked residues,SF3B3,K486 - K965
"STAT5A, P42229",cross-linked residues,STAT5B,K86 - K86
"PDCD10, Q9BUL8",cross-linked residues,STK24,K70 - K347
"YWHAB, P31946",cross-linked residues,YWHAG,K87 - K10
"YWHAZ, P63104",cross-linked residues,YWHAH,K9 - K91
"NCAPH, Q15003",cross-linked residues,SMC4,K725 - K99
"PDRG1, Q9NUG6",cross-linked residues,UXT,K36 - K48
"ZC3H13, Q5T200",cross-linked residues,VIRMA,K1535 - K576
"CSTF2, P33240",cross-linked residues,SYMPK,K189 - K490
"WTAP, Q15007",cross-linked residues,VIRMA,K268 - K399
"YWHAQ, P27348",cross-linked residues,YWHAB,K85 - K11
"YWHAE, P62258",cross-linked residues,YWHAZ,K12 - K68
"THOC5, Q13769",cross-linked residues,THOC3,K223 - K171
same,cross-linked residues,THOC7,K223 - K159
"VPS26A, O75436",cross-linked residues,VPS35,K30 - K44
"YWHAG, P61981",cross-linked residues,YWHAZ,K77 - K9
"TXLNA, P40222",cross-linked residues,TXLNG,K216 - K191
"TBC1D9B, Q66K14",cross-linked residues,SPC25,K1066 - K90
"TMED10, P49755",cross-linked residues,TMED2,K145 - K129
same,cross-linked residues,TMED4,K145 - K152
same,cross-linked residues,TMED7,K169 - K91
"SNRPC, P09234",cross-linked residues,SNRPD3,K52 - K78
"RPS16, P62249",cross-linked residues,SPG11,K60 - K942
"SNRPB, P14678",cross-linked residues,SNRPD1,K54 - K44
"PRPF6, O94906",cross-linked residues,SNU13,K775 - K113
"SF3A3, Q12874",cross-linked residues,SF3B2,K69 - K280
same,cross-linked residues,SF3B3,K496 - K974
"THOC7, Q6I9Y2",cross-linked residues,THOC1,K32 - S2
"IREB2, P48200",cross-linked residues,SF1,K530 - K169
